Screening results from PubChem.
In the library only some 3.2% were active in any assay of this set; here they are far more common.
MsrA act: bovine methionine sulfoxide reductase A activation | 360,000 tested, 0.3% active | AID 602163 | purified bovine MsrA, absorbance read-out | activation, % at 10.6 µM; in the data active = activation above about 7.5%;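 note: 0% = vehicle and 100% = reference activator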
NadD block: blocks S. aureus nicotinate mononucleotide adenylyltransferase; AID 602399; inhibition, % at 20 µM; 360,000 tested, 0.78% active; purified NadD enzyme, colorimetric absorbance read-out; in the data active = inhibition above about 26%
DSG3 Ab inh: inhibitors of pemphigus antibody binding to human desmoglein-3 | 310,000 tested, 0.48% active | DSG3-coupled beads, scFv-anti-DSG3-GFP binding, flow cytometry; active compounds read low | binding (percent of control), % at 10 µM;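 active = binding more than 3 SD below its plate's average and above zero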;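 note: hits lower antibody fragment binding to DSG3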
DAGLB inh: diacylglycerol lipase beta (human) inhibition | 340,000 tested, 0.059% active | AID 504411 | HEK293T DAGLB membrane lysate, EnzChek fluorogenic substrate | Q8NCG7 | inhibition, % at 5.17 µM; in the data active = inhibition above about 34%;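 note: 0% = enzyme with vehicle and 100% = wells lacking enzyme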
Target sequence (Q8NCG7 whole entry, looked up): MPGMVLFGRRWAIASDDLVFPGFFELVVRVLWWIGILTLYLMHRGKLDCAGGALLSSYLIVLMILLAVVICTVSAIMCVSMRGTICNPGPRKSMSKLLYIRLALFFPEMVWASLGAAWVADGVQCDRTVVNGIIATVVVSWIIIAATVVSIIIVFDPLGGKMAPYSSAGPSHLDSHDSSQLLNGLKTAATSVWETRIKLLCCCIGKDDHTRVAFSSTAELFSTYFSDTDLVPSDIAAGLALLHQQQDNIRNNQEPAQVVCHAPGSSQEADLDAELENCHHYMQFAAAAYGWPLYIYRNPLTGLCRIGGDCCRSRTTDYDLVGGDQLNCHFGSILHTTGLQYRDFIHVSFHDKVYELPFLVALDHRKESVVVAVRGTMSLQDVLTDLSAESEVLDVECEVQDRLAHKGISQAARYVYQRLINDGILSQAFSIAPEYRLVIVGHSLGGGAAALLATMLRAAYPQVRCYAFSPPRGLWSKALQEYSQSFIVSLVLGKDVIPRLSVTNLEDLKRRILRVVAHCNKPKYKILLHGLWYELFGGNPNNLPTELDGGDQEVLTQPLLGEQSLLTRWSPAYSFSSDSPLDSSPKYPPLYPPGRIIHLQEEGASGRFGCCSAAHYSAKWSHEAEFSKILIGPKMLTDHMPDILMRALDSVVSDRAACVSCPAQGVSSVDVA
rCAG RNA binder: binds r(CAG) RNA repeats; r(CAG) RNA repeat, TO-PRO-1 dye displacement fluorescence; inhibition, % at 3 µM; 370,000 tested, 1.3% active; AID 651821;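 active = inhibition above the plate cutoff, the mean of all test compounds on that plate plus 3 SD, cut at about 35% in these data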;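 note: 0% = DMSO alone and 100% = 100 µM mitoxantrone as full dye displacement; higher means more dye released from RNA so lower well fluorescence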
MsrA inhibitor: bovine MsrA inhibition. purified bovine MsrA, absorbance read-out. inhibition, % at 15.5 µM. 360,000 tested, 0.75% active. AID 651718; in the data active = inhibition above about 4.5%;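 note: 0% = vehicle wells with enzyme and 100% = reference inhibitor wells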
DAGLB confirm: DAGLB (human) inhibition, confirmation screen. HEK293T DAGLB membrane lysate, EnzChek fluorogenic substrate. AID 504445. 190 tested, 73% active. inhibition, % at 5.17 µM. shares compounds with DAGLB inh;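 active = mean inhibition over triplicate wells above a set limit taken from the primary lipase screen, cut at about 34% in these data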;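 note: 0% = DAGLB with DMSO and 100% = wells lacking DAGLB enzyme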
* marks the source's active call; other numbers are inactive results; · = no result shown.

SMILES	MsrA act	NadD block	DSG3 Ab inh	DAGLB inh	rCAG RNA binder	MsrA inhibitor	DAGLB confirm
COc1ccc(/C=N/Nc2ccc(C(F)(F)F)cc2[N+](=O)[O-])cc1O	-2.5	1.2	97.1	39.8*	7.2	1.5	63.9*
NC(Cc1ccc(Cl)cc1)c1csc(Nc2ccc(C(=O)NCCCO)cn2)n1 (stereo not drawn)	-1.0	0.8	·	·	9.5	-1.6	·
COc1ccc2c(CC(=O)Nc3ccccc3OC)coc2c1	-2.8	0.8	101.2	-2.0	0.0	-0.9	·
CCOC(=O)C(C)c1c(C)[nH]c(=S)[nH]c1=O (stereo not drawn)	-2.3	-5.7	108.7	-1.9	1.9	0.5	·
CCc1nnc(NS(=O)(=O)c2ccc(Nc3ccc([N+](=O)[O-])c4nonc34)cc2)s1	0.8	7.9	98.5	35.9*	34.2	2.2	32.3
COc1ccc(-n2c(COc3ccccc3)nnc2SCC(=O)Nc2ccc3c(c2)OCCO3)cc1	·	·	·	·	2.9	·	·
CCCCc1ccc(C2C3=C(CC(C)(C)CC3=O)NC3=C2C(=O)c2ccccc23)cc1 (stereo not drawn)	-1.9	22.5	108.5	45.9*	-1.1	-0.5	33.4
COc1ccc(-c2csc3nc(-c4ccccc4OC)oc(=O)c23)cc1	-2.6	0.9	91.1	42.6*	2.4	0.1	40.7*
CC1=C2NC(N)=[N+](Cc3ccccc3)CC2n2c(=O)n(-c3ccccc3)c(=O)n2C1 (stereo not drawn)	·	·	·	·	13.7	·	·
Cc1ccc2cc(C3C(C#N)=C(N)Oc4c3ccc3cccnc43)c(=O)[nH]c2c1 (stereo not drawn)	-9.9	19.0	100.9	36.0*	·	·	3.5
COc1ccc(/C=N/NC(=O)Cc2ccc(Cl)cc2)cc1OC	-4.8	0.5	85.8	0.9	-6.4	0.1	·
O=C(NNc1c2ccccc2nc2ccccc12)c1ccc(O)cc1O	0.1	30.8*	103.4	39.2*	32.5	0.8	52.9*
O=C(O)c1ccccc1NS(=O)(=O)c1ccc(NN=Cc2ccc(F)cc2)c([N+](=O)[O-])c1	-4.8	11.5	93.1	36.6*	·	·	33.5
Nc1cccc2c1C(=O)c1ccc(Cl)cc1C2=O	-0.7	-0.6	106.0	37.9*	13.3	-0.2	40.2*
COc1cccc(CC(=O)OCC(=O)c2cc(OC)ccc2OC)c1	-3.9	-7.3	101.5	-3.3	2.7	1.2	·
CN1c2ccc([N+](=O)[O-])cc2N(C)C1(C)c1ccccc1 (stereo not drawn)	-4.3	5.4	113.8	36.9*	-0.1	1.7	33.1
O=C(COC(=O)C1CCN(S(=O)(=O)c2ccc(Cl)c(C(F)(F)F)c2)CC1)NCC1CCCO1 (stereo not drawn)	-1.3	1.4	101.0	-1.1	-0.7	-0.8	·
O=C(Nc1ccc2nn(-c3ccccc3)nc2c1)c1ccc2c(c1)OCCO2	-2.8	-6.8	103.8	-5.8	12.9	3.4	·
Cc1ccc(-c2cc(-c3ccccc3)c3c(N)c(S(C)(=O)=O)sc3n2)cc1	-5.1	25.7	95.7	-1.8	25.8	3.1	·
NS(=O)(=O)c1ccc(N=Nc2c(O)ccc3ccccc23)cc1	-1.1	0.4	71.1*	36.8*	21.3	0.8	47.4*
CCCCNC(=O)c1nc(C2CCN(S(=O)(=O)c3c(F)cccc3F)CC2)oc1-c1ccccc1	-0.7	-5.5	·	·	1.7	-0.6	·
COc1ccc([N+](=O)[O-])cc1NC(=O)C(C)c1ccccc1 (stereo not drawn)	-3.7	-6.1	125.7	-7.7	2.2	0.6	·
Cc1ccc(NS(=O)(=O)c2cc([N+](=O)[O-])ccc2NNC(=S)Nc2cccc(Cl)c2)c(C)c1	-6.2	45.7*	99.5	44.5*	·	·	74.2*
Cc1cc(C)nc(NNC2=CC(=[N+]3CCCCC3)CC(C)(C)C2)n1	-11.2	0.2	93.4	-1.1	-4.1	2.6	·
CC1=C(O)C(=O)C(c2c(C)cc(C)c(Br)c2C)=C(O)C1=O	-5.9	-0.5	95.4	43.4*	24.8	1.7	32.5
SMILES	MsrA act	NadD block	DSG3 Ab inh	DAGLB inh	rCAG RNA binder	MsrA inhibitor	DAGLB confirm
CCOC(=O)c1[nH]c2ccc(OC)cc2c1NC(=O)c1ccc2c(c1)OCO2	-1.7	-6.2	100.9	-1.5	3.5	0.5	·
CCSC1=NC(=O)/C(=C2/C=Cc3ccccc3N2CC)S1	0.2	3.4	96.5	36.5*	-0.6	0.0	40.9*
Cc1cc(N(CCO)CCO)ccc1N=Nc1cc(F)ccc1F	-6.3	-10.0	121.0	42.7*	1.9	-0.1	45.0*
CCc1ccc(OC2(C)CCN(Cc3ccc(SC)cc3)C2)cc1 (stereo not drawn)	-1.1	-5.9	·	·	0.7	-0.7	·
CC(C)(C)c1ccc(S(=O)(=O)/N=C2\C=C(NS(=O)(=O)c3ccccc3)C(=O)c3ccccc32)cc1	0.1	39.6*	106.5	39.4*	58.7*	-0.2	63.7*
Nc1cc([N+](=O)[O-])cc2oc(-c3ccccc3)cc12	-8.1	-2.2	137.3	36.9*	23.0	0.2	36.9*
CC1=C2C3OC(=O)C(C)C3CCC2(C)C=CC1=NO (stereo not drawn)	-3.5	-3.7	93.8	-1.8	-1.8	-0.3	·
CC(=O)NNC(=O)CN1C(=O)/C(=C/c2ccccc2)SC1=S	-1.4	-3.0	89.7	0.2	0.0	2.1	·
Nc1nc(-c2ccccc2)c(N=Nc2ccccc2Cl)s1	-6.1	-0.9	101.2	64.7*	24.7	0.4	91.4*
CCCCNC(=O)C[C@H]1C[C@@]2(C(=O)OC)C(=C[C@H](C3CCCC3)O[C@@H]2C)N(Cc2ccccc2)C1=O	·	·	·	·	0.3	0.9	·
CCOC(=O)/C(C#N)=C/C=C1\C=Cc2ccccc2N1CC	-1.4	-7.9	109.8	36.8*	-0.4	0.7	46.0*
CC(=O)c1ccc(NC(=O)COC(=O)c2ccccc2N=Nc2ccc(N(C)C)cc2)cc1	-2.2	4.0	106.4	36.2*	7.0	1.7	27.7
CC(=O)Nc1cccc(C(=O)NN2C(=O)NC3(CCC(C)CC3)C2=O)c1 (stereo not drawn)	-0.9	7.0	107.4	1.5	1.0	-0.8	·
CCOC(=O)C1=CC[C@@H](c2cccc(Br)c2)N(S(=O)(=O)c2ccc(F)cc2)[C@H]1c1cccc(Cl)c1	·	·	·	·	2.5	0.2	·
CC1=NN(c2ccccc2)C(=O)/C1=C\C=C1/N(C)c2ccccc2C1(C)C	-2.5	7.1	109.0	40.1*	-13.7	-0.5	61.3*
Nc1ccc2c(c1)C(=O)c1cc(Cl)c(Cl)cc1-2	-0.9	-0.5	109.3	34.2*	6.0	2.0	39.5*
Oc1ccccc1C=NNC(=S)NC1CC2C=CC1C2 (stereo not drawn)	-0.6	-5.0	104.9	3.6	6.3	2.0	·
CC1(C)CC(=O)C2=C(C1)N=C1c3ccccc3C(=O)C1C2c1ccc(Cl)cc1 (stereo not drawn)	-5.7	26.6	84.5	36.8*	1.8	0.6	35.0*
Cc1cc(C(=O)Nc2cccc([N+](=O)[O-])c2C)cs1	-3.0	-7.5	·	0.0	-0.8	0.9	·
CC1CC(C)CN(C(=O)c2ccc3c(c2NCCO)C(=O)c2ccccc2C3=O)C1 (stereo not drawn)	0.9	-3.3	99.3	44.4*	0.2	0.1	63.3*
CCCCN(C=O)c1c(CC)nc2ccc(C(=O)N(C)Cc3ccco3)cn12	-3.1	-1.4	·	·	-1.0	-0.9	·
